# According to PubChem BioAssay (NCATS):
# Inconclusive results are not listed. Activity calls are given as the source filed them. The call rests on the fitted dose curve; in most records, active means well fitted curve in the direction sought with a large enough effect; inconclusive means small, poorly fitted or top-dose-only effect, or another doubt; inactive means no such curve, though single readings can be large or run the other way.
# Experiment: qHTS Assay for Identifying Gametocytocidal Compounds (AID 743244);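 further: actives lower the fluorescent signal which means gametocytes are killed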
# Conditions: P. falciparum 3D7 stage III-V gametocytes, alamarBlue, 72 h; max response: hits give low values
# Outline: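 Stage III–V gametocytes of P. falciparum 3D7 were seeded at 20,000 cells/well onto pre-dispensed compounds. After 72 h, 37 °C, 5% CO2, alamarBlue was added for another 24 h.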
# On the % scale 0 is the no-effect control and ±100 the full control effect.
row,SMILES,max response
1,Cc1cccc(C)c1NC(=O)CC12CCCN1CCC2,0.37% (inactive)
2,CCCCCCCCCCC(CO)CCCCCCCC (stereo unspecified),-4.55% (inactive)
3,CCOC(=O)[C@H](CCc1ccccc1)N[C@@H](C)C(=O)N1Cc2cc(OC)c(OC)cc2C[C@H]1C(=O)O,0.618% (inactive)
4,Cc1ccc(S(=O)(=O)NC(=O)NC2CCCCCCC2)cc1,5.01% (inactive)
5,O=C(O)Cc1cn(-c2ccccc2)nc1-c1ccc(Cl)cc1,6.52% (inactive)
6,c1ccc2[nH]ccc2c1,-5.55% (inactive)
7,COc1ccccc1Oc1c(NS(=O)(=O)c2ccc(C(C)(C)C)cc2)nc(-c2ncccn2)nc1OCCO,-3.79% (inactive)
8,CN1CCCN=C1COC(=O)C(O)(c1ccccc1)C1CCCCC1 (stereo unspecified),-2.61% (inactive)
9,Nc1ccncc1N,8.86% (inactive)
10,C[C@@H](N)C(=O)O,-2.49% (inactive)
11,Cc1ccsc1/C=C/C1=NCCCN1C,6.27% (inactive)
12,NNC(=O)CP(=O)(c1ccccc1)c1ccccc1,-4.41% (inactive)
13,CC(=O)N[C@@H](CC(C)C)C(=O)O,-15.3% (inactive)
14,CC(O)CCCCn1c(=O)c2c(ncn2C)n(C)c1=O (stereo unspecified),-9.87% (inactive)
15,O=C(O)COC(=O)Cc1ccccc1Nc1c(Cl)cccc1Cl,5.55% (inactive)
16,CC(C)=CCC[C@@](C)(O)[C@H]1CC=C(C)CC1,10.2% (inactive)
17,CC(=O)Oc1cccc(C)c1,19.2% (inactive)
18,CC(=O)N(CC(O)CN(C(C)=O)c1c(I)c(C(=O)NCC(O)CO)c(I)c(C(=O)NCC(O)CO)c1I)c1c(I)c(C(=O)NCC(O)CO)c(I)c(C(=O)NCC(O)CO)c1I (stereo unspecified),-5.28% (inactive)
19,CCCNC(C)C(=O)Nc1c(C)csc1C(=O)OC (stereo unspecified),7.96% (inactive)
20,CC(C(=O)O)c1ccc2c(c1)Cc1cccnc1O2 (stereo unspecified),-8.08% (inactive)
21,CCc1nnc(NS(=O)(=O)c2ccc(N)cc2)s1,-5.5% (inactive)
